The values that follow come from PubChem BioAssay (NCATS).

Molecules are shown by their SMILES. Records with an inconclusive call do not appear. Values without a mark were called inactive. Active and inactive are the calls of the source. Calls come from the whole dose curve; as a rule, active = well fitted inhibition curve with a large enough effect; inconclusive = small, poorly fitted or top-dose-only effect; inactive = flat fitted curve, though single readings scatter.
% is set by controls: 0 for no effect and ±100 for the full control effect; potency is the fitted concentration of half-maximal effect.

One assay relates to CRL-7250. Briefly: Cytotoxic Profiling of Annotated Libraries Using Quantitative High-Throughput Screening (AID 1296008). Note: nearly all actives have a fitted effect of over 60% in size. The following applies: Five cell lines viability, CellTiter-Glo ATP luminescence, 48-72 h; max response: hits give low values. Put shortly: (§1)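 Compounds were pin-transferred onto cells and incubated 48 or 72 hr at 37 degree Celsius, 95% humidity. CellTiter-Glo was added, plates sat 10 min at room temperature, then ATP-coupled luminescence was imaged as the viability read-out.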
In general terms: Cellular ATP, detected with luciferase, serves as a proxy for viable cell number.
`CCc1cc2cc(OC)c(OC)cc2c(Cc2ccccc2)n1`: the compound was classed as inactive. In the case of `CN(C)c1cc2c(Nc3ccc4c(cnn4Cc4ccccc4)c3)ncnc2cn1`, the max response was -15%. `CC1CCCCN1CCCOC(=O)c1ccc(OC2CCCCC2)cc1` (centres undefined): the max response was -16.2%. Same read-out and setting: the value for `Cc1nc(C2CCCCC2)c(-c2ccc(S(N)(=O)=O)c(F)c2)o1` was -4.52%; that for `CCOC(=O)[C@H](CCc1ccccc1)N[C@@H](C)C(=O)N(CC(=O)O)C1Cc2ccccc2C1` was 0.8%. For `CC(C)=CCNc1ncnc2c1ncn2[C@@H]1O[C@H](CO)[C@@H](O)[C@H]1O`, the Potency was 1.5 µM (active). As to `C/C=C(/C(=C/C)c1ccc(OC(C)=O)cc1)c1ccc(OC(C)=O)cc1`, the max response is 0.166%. Take `Cc1c(C)c2c(c(C)c1OC(=O)CCC(=O)OCCO)CC[C@@](C)(CCC[C@H](C)CCC[C@H](C)CCCC(C)C)O2`: the max response is -109%. As for `CC(C)Cc1ccc(C(C)C(=O)OCc2ccccn2)cc1` (centres undefined), the max response was -2.57%. On to `Cc1ccc(CCn2c3c(c4cc(Cl)ccc42)CN(C)CC3)cn1`, for which the max response was -3.39%.

For `COC(=O)C1=C(C)NC(C)=C(C(=O)OCCc2ccc(N3CCN(C(c4ccccc4)c4ccccc4)CC3)cc2)C1c1cccc([N+](=O)[O-])c1` (centres undefined), the max response is -8.49%. In the case of `O=C(OCCN1CCOCC1)c1cccnc1Nc1cccc(C(F)(F)F)c1`, the max response is -4.59%. With `Cc1cccc(N(C)C(=S)Oc2ccc3c(c2)C2CCC3C2)c1` (centres undefined), the Potency is 29.9 µM (active).

The subject of another assay is HEK293. The description is as above. The following applies: Five cell lines viability, CellTiter-Glo ATP luminescence, 48-72 h; max response: hits give low values. Put shortly: as §1
On to `COC(=O)[C@H]1[C@H]2C[C@@H]3c4[nH]c5cc(OC)ccc5c4CCN3C[C@H]2C[C@@H](OC(=O)/C=C/c2ccc(O)c(OC)c2)[C@@H]1OC`, for which the Potency is 9.44 µM (active).

For `Cc1ncc([N+](=O)[O-])n1C`, the result was inactive.

For the compound `Nc1cccc2c(N)cccc12`, the Potency was 34.4 µM (active). `CC[C@@H]([C@H](C)O)n1ncn(-c2ccc(N3CCN(c4ccc(OC[C@@H]5CO[C@@](Cn6cncn6)(c6ccc(F)cc6F)C5)cc4)CC3)cc2)c1=O`: the Potency was 7.5 µM (active). The same measure, in the same setting: as for `Cc1nc(N)nc(N)c1-c1ccc(Cl)c(Cl)c1`, the figure is 1.06 µM (active). Regarding `Cc1cc(C(C)(C)C)c(O)c(C(C)(C)C)c1`, the max response is -3.94%. Regarding `OCCOCCN1CCN(C(c2ccccc2)c2ccc(Cl)cc2)CC1` (centres undefined), the max response was -4.98%.

In the case of `Brc1ccccc1-c1ccccc1`, the max response is -9.62%. `OC1(c2ccc(Cl)c(C(F)(F)F)c2)CCN(CCCC(c2ccc(F)cc2)c2ccc(F)cc2)CC1`: the Potency is 8.41 µM (active). As for `OCc1c[nH]c2ccccc12`, the Potency was 21.7 µM (active).

For `O=C1NCCN1CCN1CCC(c2cn(-c3ccc(F)cc3)c3ccc(Cl)cc23)CC1`, the Potency is 6.68 µM (active).

As for `CC(C)(C)c1ccc(O)c(O)c1`, the Potency was 12.2 µM (active). Turning to `CC(C)=CCC/C(C)=C/CC/C(C)=C/C(=O)OCC(=O)[C@@]1(O)CC[C@H]2[C@@H]3CCC4=CC(=O)C=C[C@]4(C)[C@H]3[C@@H](O)C[C@@]21C`, the Potency is 10.6 µM (active). Consider `CC(=O)O[C@@H]1C(=O)O[C@@H]2[C@H]1OC(=O)[C@@H]2OC(C)=O`, for which the max response is -3.32%. As for `COc1cc2c(cc1OC)CN(C(=O)[C@H](C)N[C@@H](CCc1ccccc1)C(=O)O)[C@H](C(=O)O)C2`, the compound was called inactive.

Consider `CCOC(=O)c1cc(=O)c2c(OCC(COc3cccc4oc(C(=O)OCC)cc(=O)c34)OC(=O)[C@@H](N)CCCCN)cccc2o1`, for which the max response is 4.3%. On the same count and under the same terms, the value for `O=C(Nc1ccc(Cl)cc1)Nc1ccc(Cl)c(C(F)(F)F)c1` was -107%; that for `COc1ccc2nc(SCc3ncc(C)c(OC)c3C)[nH]c2c1` was -3.1%. With `NC(=O)C1(N2CCCCC2)CCN(CCCN2c3ccccc3CCc3ccc(Cl)cc32)CC1`, the Potency is 10.6 µM (active).

As to `CCOC(=O)Cn1cccc1-c1nc(-c2ccc(OC)cc2)c(-c2ccc(OC)cc2)s1`, the Potency was 8.2 µM (active).

As for `CC(C(O)c1ccccc1)N(C)CCOC(c1ccccc1)c1ccccc1` (centres undefined), the Potency is 13 µM (active). As to `O=C1Nc2cc(Cl)ccc2Oc2ccccc21`, the call was inactive.

Consider `N#CSCC(=O)O`, for which the max response was 0.303%. For the compound `Oc1cccc2[nH]ccc12`, the max response was 2.46%. As to `CCOC(=O)C1=C(C)NC(C)=C(C(=O)OCC)C1c1ccccc1/C=C/C(=O)OC(C)(C)C`, the Potency was 7.5 µM (active). The same measure, in the same setting: the value for `CC(=O)Nc1ccn(C2COC(COC(=O)c3ccccc3)O2)c(=O)n1` (centres undefined) was 18.8 µM (active).

The subject of a further assay is HaCat. The assay is described as above. The following applies: Five cell lines viability, CellTiter-Glo ATP luminescence, 48-72 h; max response: hits give low values. Put shortly:
as §1
With `CCc1cc2cc(OC)c(OC)cc2c(Cc2ccccc2)n1`, the compound was classed as inactive.

Regarding `Nc1cccc2c(N)cccc12`, the compound was called inactive. `CC[C@@H]([C@H](C)O)n1ncn(-c2ccc(N3CCN(c4ccc(OC[C@@H]5CO[C@@](Cn6cncn6)(c6ccc(F)cc6F)C5)cc4)CC3)cc2)c1=O`: the max response is -3.01%.

As to `CC1CCCCN1CCCOC(=O)c1ccc(OC2CCCCC2)cc1` (centres undefined), the compound was classed as inactive. For the compound `OCCOCCN1CCN(C(c2ccccc2)c2ccc(Cl)cc2)CC1` (centres undefined), the max response is -23.3%.

Turning to `Cc1nc(C2CCCCC2)c(-c2ccc(S(N)(=O)=O)c(F)c2)o1`, the outcome was inactive. As to `Brc1ccccc1-c1ccccc1`, the max response was -6.21%.

As for `C/C=C(/C(=C/C)c1ccc(OC(C)=O)cc1)c1ccc(OC(C)=O)cc1`, the result was inactive. Still for that read-out and setting: as for `CC(C)Cc1ccc(C(C)C(=O)OCc2ccccn2)cc1` (centres undefined), the entry is “inactive”. On to `COc1cc2c(cc1OC)CN(C(=O)[C@H](C)N[C@@H](CCc1ccccc1)C(=O)O)[C@H](C(=O)O)C2`, for which the max response is 0.663%. In the case of `CCOC(=O)c1cc(=O)c2c(OCC(COc3cccc4oc(C(=O)OCC)cc(=O)c34)OC(=O)[C@@H](N)CCCCN)cccc2o1`, the result was inactive.

For the compound `COc1ccc2nc(SCc3ncc(C)c(OC)c3C)[nH]c2c1`, the outcome was inactive.

Regarding `CCOC(=O)Cn1cccc1-c1nc(-c2ccc(OC)cc2)c(-c2ccc(OC)cc2)s1`, the max response was -29.1%. `Cc1ccc(CCn2c3c(c4cc(Cl)ccc42)CN(C)CC3)cn1`: the call was inactive. The same measure, in the same setting: the value for `COC(=O)C1=C(C)NC(C)=C(C(=O)OCCc2ccc(N3CCN(C(c4ccccc4)c4ccccc4)CC3)cc2)C1c1cccc([N+](=O)[O-])c1` (centres undefined) was “inactive”. `CC(C(O)c1ccccc1)N(C)CCOC(c1ccccc1)c1ccccc1` (centres undefined): the max response was 2.35%. Take `O=C1Nc2cc(Cl)ccc2Oc2ccccc21`: the call was inactive.

Consider `N#CSCC(=O)O`, for which the compound was called inactive. Turning to `Oc1cccc2[nH]ccc12`, the max response was -5.11%. As for `O=C(OCCN1CCOCC1)c1cccnc1Nc1cccc(C(F)(F)F)c1`, the call was inactive.
